Measured values: PubChem BioAssay (EPA / NIEHS)
Results filed as inconclusive are left out. The source made the active and inactive calls. How the source made its calls, unless noted: active means hit-call score of the fitted dose curve at least 0.9, where 1 is the maximum; inactive means score below 0.9.

Columns and labels:
[1] = molecular target: Nuclear receptor subfamily 4 group A member 2 (Homo sapiens) (UniProt P43354); assay: ATG_NURR1_TRANS: Attagene TRANS-FACTORIAL HepG2 Assay for human Nuclear Receptor Related Protein 1 (NURR1) (AID 2282985; active means hit-call score of the fitted dose curve at least 0.9, where 1 is the maximum); conditions: HepG2 Attagene TRANS reporter, mRNA readout
In short: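 HepG2 cells transiently transfected with NURR1-Gal4 chimera and GAL4-UAS reporter units; after 24 hr compound exposure, reporter mRNA quantified by RT-PCR and capillary electrophoresis; gain of signal fitted against DMSO.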

[2] = molecular target: Transcriptional activator Myb (Homo sapiens) (UniProt P10242); assay: ATG_Myb_CIS: Attagene CIS-FACTORIAL HepG2 Assay for human Myeloblastosis (Myb) Proto-Oncogene Transcription Factor (AID 2282986); conditions: HepG2 Attagene CIS-FACTORIAL Myb reporter transcription; actives raise or lower the signal
In short: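 In this HepG2 transient-transfection format, cis-regulated reporter mRNA is quantified 24 h post-dosing by RT-PCR with capillary electrophoresis, fitted bidirectionally to DMSO baseline.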

[3] = molecular target: Nuclear respiratory factor 1 (Homo sapiens) (UniProt Q16656); assay: ATG_NRF1_CIS: Attagene CIS-FACTORIAL HepG2 Assay for human Nuclear Respiratory Factor 1 (NRF1) Orphan Gene (AID 2282987); conditions: HepG2 NRF1 cis-element reporter, Attagene multiplex; actives raise or lower the signal
In short: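 Using DMSO as baseline, gain- or loss-of-signal was fitted for reporter mRNA levels in HepG2 cells transiently transfected with cis-regulated reporter units. Samples were taken 24 h after dosing and read by RT-PCR with capillary electrophoresis.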

[4] = ATG_NFI_CIS: Attagene CIS-FACTORIAL HepG2 Assay for human Nuclear Factor I (NFI) (AID 2282989); conditions: HepG2 cis-regulatory reporter, NFI response element transcription; actives raise or lower the signal
In short: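 Read-out: reporter mRNA via RT-PCR plus capillary electrophoresis with fluorescence detection. Transiently transfected HepG2 (endogenous TF activity on cis promoters), 24 h compound exposure; gain or loss of signal fitted against DMSO.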

[5] = molecular target: Myc proto-oncogene protein (Homo sapiens) (UniProt P01106); assay: ATG_Myc_CIS: Attagene CIS-FACTORIAL HepG2 Assay for human Myelocytomatosis (Myc) Proto-Oncogene Transcription Factor (AID 2282990); conditions: HepG2, Attagene cis-reporter transcription factor activity; actives raise or lower the signal
In short: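 Read-out: fluorescent reporter mRNA fragments resolved by capillary electrophoresis after RT-PCR. Human HepG2 liver cells carried transfected cis-element reporter units and were dosed for 24 h. Gain or loss of signal fitted relative to DMSO baseline.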

[6] = ATG_NRF2_ARE_CIS: Attagene CIS-FACTORIAL HepG2 Assay for human Nuclear Factor Erythroid 2 Related Factor 2 (NFR2) response to Antioxidant Response Elements (ARE) (AID 2282992); conditions: HepG2 Attagene ARE/NRF2 reporter, transcription factor activity; actives raise or lower the signal;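 on AC50: reporter mRNA level measured by RT-PCR and capillary electrophoresis fluorescence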
In short: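 Transient MRTU transfection of HepG2; 24 h compound exposure; TriZol RNA, RT with oligo(dT), PCR, 6-FAM primer extension, HpaI cut, CE. Bidirectional fit vs DMSO.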

[7] = ATG_Oct_MLP_CIS: Attagene CIS-FACTORIAL HepG2 Assay for human Octamer-Binding Transcription Factor (Oct) (AID 2282993); conditions: HepG2 Attagene cis-factorial Oct reporter, mRNA; actives raise or lower the signal
In short: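 Read-out: reporter mRNA via RT-PCR plus capillary electrophoresis of 6-FAM-labelled fragments. Transiently transfected HepG2, 24 h exposure, endogenous TF activity on cis elements. Gain or loss of signal fitted relative to DMSO.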

[8] = molecular target: Cellular tumor antigen p53 (Homo sapiens) (UniProt P04637); assay: ATG_p53_CIS: Attagene CIS-FACTORIAL HepG2 Assay for human p53 Transcription Factor (AID 2282994); conditions: HepG2 p53 cis-element reporter, Attagene mRNA; actives raise or lower the signal
In short: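 HepG2, transient MRTU transfection (cis promoter elements, endogenous TFs); 24 h dosing; RNA isolation, RT-PCR, 6-FAM primer extension, HpaI digest, CE fluorescence; bidirectional fit vs DMSO.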

[9] = BSK_3C_TissueFactor: BioMAP Diversity Plus: 3C Assay for Tissue Factor Biomarker Activity (AID 2282997); conditions: BioMAP 3C HUVEC, tissue factor biomarker readout; actives raise or lower the signal
In short: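 ELISA read-out of Tissue Factor levels on human umbilical vein endothelium collected 24 h after chemical dosing. Gain or loss of signal was fitted relative to DMSO.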

[10] = BSK_3C_uPAR: BioMAP Diversity Plus: 3C Assay for Urokinase-type plasminogen activator receptor (uPAR) Biomarker Activity (AID 2282998); conditions: BioMAP 3C HUVEC, uPAR biomarker ELISA; actives raise or lower the signal
In short: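 HUVEC primary cells; 24 h post-dose; uPAR by ELISA; gain or loss of signal fitted bidirectionally vs DMSO baseline.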

[11] = BSK_3C_VCAM1: BioMAP Diversity Plus: 3C Assay for Vascular cell adhesion molecule 1 (VCAM1) Biomarker Activity (AID 2282999); conditions: BioMAP 3C HUVEC, VCAM1 ELISA, cytokine-stimulated; actives raise or lower the signal
In short: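 Human umbilical vein endothelial cells (3C system), biomarker read by ELISA 24 h after dosing; bidirectional fit against DMSO baseline. Cytotoxicity tracked by SRB total-protein staining in parallel cultures at biomarker time.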

[12] = molecular target: human Peroxisome Proliferator-activated Receptor alpha (PPARa), PPARA (gene 5465) (UniProt Q07869); assay: ATG_PPARa_TRANS: Attagene TRANS-FACTORIAL HepG2 Assay for human Peroxisome Proliferator-activated Receptor alpha (PPARa) (AID 2283001; active means hit-call score of the fitted dose curve at least 0.9, where 1 is the maximum;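 on AC50: potency for gain of reporter signal over DMSO so agonist or activator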)
In short: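 HepG2 cells transiently transfected with multiplexed GAL4-UAS reporters driven by exogenous chimeric NR-Gal4 proteins; reporter mRNA measured after 24 h dosing. Read-out by RT-PCR, 6-FAM labelling, HpaI digestion and capillary electrophoresis; gain of signal versus DMSO.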

[13] = read-out: Intercellular Adhesion Molecule 1 (ICAM1), ICAM1 (gene 3383); assay: BSK_3C_ICAM1: BioMAP Diversity Plus: 3C Assay for Intercellular Adhesion Molecule 1 (ICAM1) Biomarker Activity (AID 2283003); conditions: primary human endothelial cells (HUVEC); actives raise or lower the signal
In short: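 ICAM-1 levels measured by ELISA after HUVEC cultures in the 3C system had been dosed for 24 h. Gain or loss of signal relative to DMSO was fitted in both directions.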

[14] = molecular target: human Retinoic Acid Receptor beta (RARb), RARB (gene 5915) (UniProt P10826); assay: ATG_RARb_TRANS: Attagene TRANS-FACTORIAL HepG2 Assay for human Retinoic Acid Receptor beta (AID 2283004; active means hit-call score of the fitted dose curve at least 0.9, where 1 is the maximum)
In short: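 Transient transfection of HepG2 with multiple reporter units → chemical dosing, 24 h → total RNA isolation → RT with oligo(dT) → reporter-specific PCR, 6-FAM primer extension, HpaI digest → capillary electrophoresis. Positive direction vs DMSO control.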

[15] = molecular target: Retinoic acid receptor alpha (Homo sapiens) (UniProt P10276); assay: ATG_RARa_TRANS: Attagene TRANS-FACTORIAL HepG2 Assay for human Retinoic Acid Receptor alpha (RARa) (AID 2283005; active means hit-call score of the fitted dose curve at least 0.9, where 1 is the maximum;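 on AC50: potency for increased reporter signal meaning RARa activation over DMSO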)
In short: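 HepG2 transiently transfected with multiplex GAL4-UAS reporter units including a human RARa–GAL4 chimera; 24 h compound exposure. Reporter mRNA quantified by RT-PCR, 6-FAM labeling and capillary electrophoresis; gain of signal versus DMSO.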

[16] = BSK_3C_Proliferation: Cell Proliferation Assessment in the BioMAP Diversity Plus: 3C Assay (AID 2283006); conditions: primary human endothelial cells (HUVEC);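 on AC50: potency may reflect either rise or fall in cell number versus DMSO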
In short: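 Read-out is total protein by SRB absorbance at 560 nm, taken as a proxy for relative cell number. Primary human umbilical vein endothelium cultured below confluence was dosed for 48 h, TCA-fixed and SRB-stained; curves were fitted bidirectionally versus DMSO.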

[17] = molecular target: Peroxisome proliferator-activated receptor gamma (Homo sapiens) (UniProt P37231); assay: ATG_PPARg_TRANS: Attagene TRANS-FACTORIAL HepG2 Assay for human Peroxisome Proliferator-activated Receptor-gamma (PPARg) (AID 2283007; active means hit-call score of the fitted dose curve at least 0.9, where 1 is the maximum)
In short: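 Endpoint reflects upward reporter mRNA change versus DMSO controls. Setup: transiently transfected HepG2, GAL4-UAS reporters driven by chimeric NR-Gal4, 24 h incubation, RT-PCR with capillary electrophoresis read-out.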

[18] = ATG_NF_kB_CIS: Attagene CIS-FACTORIAL HepG2 Assay for human Nuclear Factor Kappa B (NF-kB) (AID 2282991); conditions: HepG2 Attagene cis-factorial NF-kB reporter mRNA; actives raise or lower the signal
In short: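 Endpoint from a 52-component multiplexed HepG2 reporter panel: cis-regulated transcription units transiently transfected, 24 h dosing, reporter mRNA quantified by RT-PCR and capillary electrophoresis, scored as increase or decrease against DMSO.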

[19] = BSK_4H_Eotaxin3: BioMAP Diversity Plus: 4H Assay for Eotaxin 3 Biomarker Activity (AID 2283000); conditions: primary human endothelial cells (HUVEC); actives raise or lower the signal
In short: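 Chemicals were added to human umbilical vein endothelium cultures, and Eotaxin-3 was quantified by ELISA at 24 h. Values were derived by bidirectional fitting with DMSO serving as negative control and activity baseline.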

[20] = molecular target: human Peroxisome Proliferator-activated Receptor delta (PPARd), PPARD (gene 5467) (UniProt Q03181); assay: ATG_PPARd_TRANS: Attagene TRANS-FACTORIAL HepG2 Assay for human Peroxisome Proliferator-activated Receptor delta (PPARd) (AID 2283002; active means hit-call score of the fitted dose curve at least 0.9, where 1 is the maximum)
In short: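 Read-out: reporter mRNA induction, quantified by fluorescent RT-PCR products resolved by capillary electrophoresis. Human HepG2 liver cells carried transiently transfected Gal4-UAS reporter constructs with chimeric NR-Gal4 fusions. Cells were dosed for 24 h; DMSO served as baseline.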

Measured: AC50

Chain of Peroxisome proliferator-activated receptor gamma (Homo sapiens) (P37231 whole entry, looked up, the tested form may be a part): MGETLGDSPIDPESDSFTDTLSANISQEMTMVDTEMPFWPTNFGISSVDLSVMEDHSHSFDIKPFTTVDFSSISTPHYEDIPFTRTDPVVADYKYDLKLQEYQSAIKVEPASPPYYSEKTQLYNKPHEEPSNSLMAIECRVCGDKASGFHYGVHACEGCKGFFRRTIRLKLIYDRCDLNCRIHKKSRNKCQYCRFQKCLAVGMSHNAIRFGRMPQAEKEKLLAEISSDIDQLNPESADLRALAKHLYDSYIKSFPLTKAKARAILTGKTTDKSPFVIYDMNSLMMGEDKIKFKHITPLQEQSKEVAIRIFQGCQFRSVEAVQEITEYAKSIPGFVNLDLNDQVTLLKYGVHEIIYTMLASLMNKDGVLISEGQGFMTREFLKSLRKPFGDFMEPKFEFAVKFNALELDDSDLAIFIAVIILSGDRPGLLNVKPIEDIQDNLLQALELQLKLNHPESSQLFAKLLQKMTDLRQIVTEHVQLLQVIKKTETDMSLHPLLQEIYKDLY
Chain of Transcriptional activator Myb (Homo sapiens) (P10242 whole entry, looked up): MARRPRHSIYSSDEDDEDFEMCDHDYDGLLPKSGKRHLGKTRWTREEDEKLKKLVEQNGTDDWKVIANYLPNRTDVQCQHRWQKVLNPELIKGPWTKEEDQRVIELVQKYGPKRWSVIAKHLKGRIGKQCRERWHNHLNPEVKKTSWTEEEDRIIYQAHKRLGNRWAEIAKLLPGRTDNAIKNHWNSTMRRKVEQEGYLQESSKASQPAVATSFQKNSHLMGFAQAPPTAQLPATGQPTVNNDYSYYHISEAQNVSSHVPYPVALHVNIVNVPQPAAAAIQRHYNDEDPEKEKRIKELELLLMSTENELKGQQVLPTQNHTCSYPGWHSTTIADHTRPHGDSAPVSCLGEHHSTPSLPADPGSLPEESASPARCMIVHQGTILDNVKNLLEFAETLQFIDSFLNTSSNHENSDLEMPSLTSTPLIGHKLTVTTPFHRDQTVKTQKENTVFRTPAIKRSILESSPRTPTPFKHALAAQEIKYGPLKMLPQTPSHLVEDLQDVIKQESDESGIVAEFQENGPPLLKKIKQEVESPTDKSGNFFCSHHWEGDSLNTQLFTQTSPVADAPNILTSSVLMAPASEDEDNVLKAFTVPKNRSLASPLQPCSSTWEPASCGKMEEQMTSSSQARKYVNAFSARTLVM
Chain of Nuclear receptor subfamily 4 group A member 2 (Homo sapiens) (P43354 whole entry, looked up, the tested form may be a part): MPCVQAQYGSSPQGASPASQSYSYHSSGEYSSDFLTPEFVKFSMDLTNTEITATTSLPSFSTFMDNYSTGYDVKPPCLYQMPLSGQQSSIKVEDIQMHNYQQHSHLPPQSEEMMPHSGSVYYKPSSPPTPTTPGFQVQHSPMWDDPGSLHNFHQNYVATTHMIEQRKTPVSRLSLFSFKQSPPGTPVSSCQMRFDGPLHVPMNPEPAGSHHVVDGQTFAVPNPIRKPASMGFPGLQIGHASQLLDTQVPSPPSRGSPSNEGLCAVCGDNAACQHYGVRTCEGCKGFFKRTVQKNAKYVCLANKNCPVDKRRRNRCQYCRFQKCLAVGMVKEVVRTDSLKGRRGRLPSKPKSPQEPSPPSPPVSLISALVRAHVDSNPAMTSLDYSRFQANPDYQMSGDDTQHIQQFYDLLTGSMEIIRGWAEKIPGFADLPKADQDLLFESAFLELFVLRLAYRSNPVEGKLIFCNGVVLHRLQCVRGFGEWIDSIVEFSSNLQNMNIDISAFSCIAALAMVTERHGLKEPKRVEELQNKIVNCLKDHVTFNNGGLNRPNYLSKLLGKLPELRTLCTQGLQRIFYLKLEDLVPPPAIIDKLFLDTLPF
Chain of Nuclear respiratory factor 1 (Homo sapiens) (Q16656 whole entry, looked up): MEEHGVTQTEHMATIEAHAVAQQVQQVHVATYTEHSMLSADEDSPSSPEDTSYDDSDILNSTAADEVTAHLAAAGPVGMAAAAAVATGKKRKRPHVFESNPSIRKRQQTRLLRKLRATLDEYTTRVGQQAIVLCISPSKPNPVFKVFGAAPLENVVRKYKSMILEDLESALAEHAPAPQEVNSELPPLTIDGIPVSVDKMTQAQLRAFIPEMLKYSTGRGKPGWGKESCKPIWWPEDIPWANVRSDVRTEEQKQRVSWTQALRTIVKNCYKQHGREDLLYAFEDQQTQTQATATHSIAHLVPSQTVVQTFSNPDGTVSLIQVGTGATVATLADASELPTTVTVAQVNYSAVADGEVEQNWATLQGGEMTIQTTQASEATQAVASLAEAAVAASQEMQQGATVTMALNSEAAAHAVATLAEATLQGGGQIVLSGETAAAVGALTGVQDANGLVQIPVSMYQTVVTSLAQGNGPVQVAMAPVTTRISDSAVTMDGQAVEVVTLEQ
Chain of human Peroxisome Proliferator-activated Receptor alpha (PPARa), PPARA (gene 5465) (Q07869 whole entry, looked up, the tested form may be a part): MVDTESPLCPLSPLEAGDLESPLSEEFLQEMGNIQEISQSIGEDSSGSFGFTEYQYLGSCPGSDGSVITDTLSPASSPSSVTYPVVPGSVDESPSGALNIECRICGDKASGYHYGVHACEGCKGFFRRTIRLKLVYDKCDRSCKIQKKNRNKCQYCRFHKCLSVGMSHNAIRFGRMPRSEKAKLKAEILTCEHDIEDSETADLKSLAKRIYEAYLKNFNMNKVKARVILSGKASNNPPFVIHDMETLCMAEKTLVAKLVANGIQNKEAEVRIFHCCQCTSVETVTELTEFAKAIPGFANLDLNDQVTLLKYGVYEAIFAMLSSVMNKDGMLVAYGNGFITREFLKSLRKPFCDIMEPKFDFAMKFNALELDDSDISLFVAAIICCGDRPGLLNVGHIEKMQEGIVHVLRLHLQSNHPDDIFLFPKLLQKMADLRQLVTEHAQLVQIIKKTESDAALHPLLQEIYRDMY
Chain of human Peroxisome Proliferator-activated Receptor delta (PPARd), PPARD (gene 5467) (Q03181 whole entry, looked up, the tested form may be a part): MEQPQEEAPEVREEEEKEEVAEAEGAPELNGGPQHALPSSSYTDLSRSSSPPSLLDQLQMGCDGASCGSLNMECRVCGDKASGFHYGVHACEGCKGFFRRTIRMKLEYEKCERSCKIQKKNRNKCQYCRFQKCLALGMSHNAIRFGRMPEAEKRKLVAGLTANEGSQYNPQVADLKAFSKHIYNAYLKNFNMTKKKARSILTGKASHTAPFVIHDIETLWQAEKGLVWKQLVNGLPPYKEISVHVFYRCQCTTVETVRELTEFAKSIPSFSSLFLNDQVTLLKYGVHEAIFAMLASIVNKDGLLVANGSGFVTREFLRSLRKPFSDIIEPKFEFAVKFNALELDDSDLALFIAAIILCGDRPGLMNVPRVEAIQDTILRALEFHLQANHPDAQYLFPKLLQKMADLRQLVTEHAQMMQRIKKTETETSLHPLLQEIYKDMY
Chain of Retinoic acid receptor alpha (Homo sapiens) (P10276 whole entry, looked up, the tested form may be a part): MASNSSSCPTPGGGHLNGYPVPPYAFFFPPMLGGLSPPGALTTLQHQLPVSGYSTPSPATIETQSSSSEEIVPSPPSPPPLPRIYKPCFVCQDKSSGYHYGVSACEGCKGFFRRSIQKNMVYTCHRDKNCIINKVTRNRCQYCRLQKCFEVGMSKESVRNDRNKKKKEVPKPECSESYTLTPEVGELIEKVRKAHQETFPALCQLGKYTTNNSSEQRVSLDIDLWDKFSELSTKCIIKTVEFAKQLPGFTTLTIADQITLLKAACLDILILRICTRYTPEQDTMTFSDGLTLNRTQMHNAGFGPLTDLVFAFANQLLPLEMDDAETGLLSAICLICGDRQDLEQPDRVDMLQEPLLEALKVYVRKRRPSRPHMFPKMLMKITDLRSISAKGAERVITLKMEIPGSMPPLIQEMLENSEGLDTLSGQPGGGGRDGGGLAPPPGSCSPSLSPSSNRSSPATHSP
Chain of Myc proto-oncogene protein (Homo sapiens) (P01106 whole entry, looked up, the tested form may be a part): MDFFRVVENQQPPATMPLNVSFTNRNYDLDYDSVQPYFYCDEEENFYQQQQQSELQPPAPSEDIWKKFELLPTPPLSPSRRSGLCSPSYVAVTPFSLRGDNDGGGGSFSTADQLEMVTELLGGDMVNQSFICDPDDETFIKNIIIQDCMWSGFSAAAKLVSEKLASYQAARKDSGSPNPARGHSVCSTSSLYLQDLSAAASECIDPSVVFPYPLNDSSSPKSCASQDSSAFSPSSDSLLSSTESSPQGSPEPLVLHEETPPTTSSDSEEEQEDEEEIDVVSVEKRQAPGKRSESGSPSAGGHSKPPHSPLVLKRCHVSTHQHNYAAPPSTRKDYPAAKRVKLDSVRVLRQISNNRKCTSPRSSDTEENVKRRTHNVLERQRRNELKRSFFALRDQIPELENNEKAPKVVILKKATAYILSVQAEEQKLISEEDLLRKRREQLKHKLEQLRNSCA
Chain of human Retinoic Acid Receptor beta (RARb), RARB (gene 5915) (P10826 whole entry, looked up): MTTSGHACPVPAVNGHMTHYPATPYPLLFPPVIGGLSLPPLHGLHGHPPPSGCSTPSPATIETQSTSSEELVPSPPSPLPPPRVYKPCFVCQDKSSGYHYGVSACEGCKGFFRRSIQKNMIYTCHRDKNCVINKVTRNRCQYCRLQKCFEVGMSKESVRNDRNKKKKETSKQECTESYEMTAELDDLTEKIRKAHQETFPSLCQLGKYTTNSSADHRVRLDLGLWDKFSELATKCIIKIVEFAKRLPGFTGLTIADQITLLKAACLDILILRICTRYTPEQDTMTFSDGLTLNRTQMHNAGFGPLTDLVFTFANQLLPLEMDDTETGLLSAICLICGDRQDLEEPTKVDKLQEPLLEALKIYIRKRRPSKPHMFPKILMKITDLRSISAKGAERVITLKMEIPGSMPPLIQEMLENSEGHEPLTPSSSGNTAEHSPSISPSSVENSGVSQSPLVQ
Chain of Cellular tumor antigen p53 (Homo sapiens) (P04637 whole entry, looked up): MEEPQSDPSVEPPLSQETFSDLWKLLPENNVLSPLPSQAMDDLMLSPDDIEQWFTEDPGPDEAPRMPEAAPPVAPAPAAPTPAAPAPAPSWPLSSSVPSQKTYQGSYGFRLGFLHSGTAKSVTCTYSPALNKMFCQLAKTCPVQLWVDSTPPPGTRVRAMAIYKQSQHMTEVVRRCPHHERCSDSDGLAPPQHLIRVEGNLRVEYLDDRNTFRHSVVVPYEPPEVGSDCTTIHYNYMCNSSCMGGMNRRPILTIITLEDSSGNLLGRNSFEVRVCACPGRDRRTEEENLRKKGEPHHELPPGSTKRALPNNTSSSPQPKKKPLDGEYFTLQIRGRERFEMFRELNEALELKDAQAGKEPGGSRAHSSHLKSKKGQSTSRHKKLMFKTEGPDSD

CCCCC(C#N)(Cn1cncn1)c1ccc(Cl)cc1 (stereo not given)
active: [15] 19.7 µM
inactive: [1] | [2] | [3] | [4] | [5] | [6] | [7] | [8] | [9] | [10] | [11] | [12] | [13] | [14] | [16] | [17]

CCOC(=O)C(C)OC(=O)c1cc(Oc2ccc(C(F)(F)F)cc2Cl)ccc1[N+](=O)[O-] (stereo not given)
active: [6] 17.2 µM | [10] 13.3 µM | [12] 1.57 µM | [17] 14.1 µM
inactive: [2] | [3] | [4] | [5] | [18] | [7] | [8] | [9] | [11] | [19] | [13] | [16]

CS(=O)(=O)c1cc(C(F)(F)F)ccc1C(=O)c1cnoc1C1CC1
active: [6] 19.1 µM | [7] 50 µM | [17] 14.2 µM
inactive: [2] | [3] | [4] | [5] | [18] | [8] | [9] | [10] | [11] | [19] | [12] | [13] | [14] | [15] | [16]

Clc1cccc(C(Cl)(Cl)Cl)n1
inactive: [2] | [3] | [4] | [5] | [6] | [7] | [8] | [9] | [10] | [11] | [12] | [13] | [16] | [17]

CCOc1cc(C(C)(C)C)ccc1C1COC(c2c(F)cccc2F)=N1 (stereo not given)
inactive: [2] | [3] | [4] | [5] | [18] | [12] | [13] | [14] | [17]
active: [6] 1.62 µM | [7] 0.581 µM | [9] 37 µM | [10] 29.7 µM | [11] 28 µM | [15] 3.63 µM | [16] 14.4 µM

COP(=S)(OC)SCn1nnc2ccccc2c1=O
active: [6] 25.1 µM | [7] 12.8 µM
inactive: [2] | [3] | [4] | [5] | [8] | [9] | [10] | [11] | [19] | [12] | [20] | [13] | [14] | [16] | [17]

C=CCOC(=O)C(C)(C)OC(=O)c1cc(-n2c(=O)cc(C(F)(F)F)n(C)c2=O)ccc1Cl
inactive: [2] | [3] | [4] | [5] | [7] | [8] | [9] | [11] | [13] | [16] | [17]
active: [6] 21.9 µM | [10] 2.18 µM

CCCN(CC)CC1COC2(CCC(C(C)(C)C)CC2)O1 (stereo not given)
active: [6] 5.91 µM | [7] 14.5 µM
inactive: [2] | [3] | [4] | [5] | [18] | [8] | [9] | [10] | [11] | [12] | [20] | [13] | [16]

CCN(CC)C(=O)C(C)Oc1cccc2ccccc12 (stereo not given)
active: [6] 0.485 µM | [7] 4.2 µM | [19] 10.8 µM | [16] 6.69 µM | [17] 50 µM
inactive: [1] | [2] | [3] | [4] | [5] | [8] | [9] | [10] | [11] | [20] | [13]

CC(C)N1C(=O)c2ccccc2NS1(=O)=O
active: [6] 33 µM
inactive: [2] | [3] | [4] | [5] | [18] | [7] | [8] | [9] | [10] | [11] | [19] | [12] | [20] | [13] | [16] | [17]

CC(C)Nc1nc(Cl)nc(NC(C)C)n1
inactive: [1] | [2] | [3] | [4] | [5] | [6] | [7] | [8] | [9] | [10] | [11] | [19] | [20] | [13] | [16] | [17]

CC1(C)CON(Cc2ccccc2Cl)C1=O
active: [6] 44.1 µM
inactive: [2] | [3] | [4] | [5] | [18] | [7] | [8] | [9] | [10] | [11] | [19] | [12] | [20] | [13] | [14] | [15] | [16] | [17]

CCNC(=O)NC(=O)C(C#N)=NOC
inactive: [1] | [2] | [3] | [4] | [5] | [6] | [7] | [9] | [10] | [11] | [19] | [20] | [13] | [15] | [16] | [17]
